Shown are actives, neighbours in structure and some others; about 3.7% of the full set was active somewhere.
TCR act – Activators of T cell receptors: qHTS campaign; Potency, µM (series often up to 9.22 µM), for the others: at the highest dose activation of IL-2 secretion, usual class: activators; primary human leukocytes, anti-CD3, IL-2 HTRF, 48 h; 330,000 tested, under 10 active; AID 504894, 2011; also: % of control where 0% means no effect
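Readout: HTRF IL-2, Eu-cryptate/d2 antibody pair, 320nm excitation, 665nm emission. Stimulus: a-CD3 beads, no co-stimulation. Cells: primary human leukocytes. Exposure: 48 hr with compound.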
VDR inh – Inhibitors of the vitamin D receptor (VDR): qHTS | Potency, µM, for inactives: max response, negative = inhibition, actives largely listed as inhibitors | VDR-SRC2-3 peptide fluorescence polarization, 2 h | 400,000 compounds, 0.93% hits; also: potency is read from the fitted curve at half-maximal effect; % is scaled to controls: 0 for no effect and ±100 for the full control effect
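Reagent solutions, kept cold and dark, are dispensed first; compounds are then pinned in at 23 nl, plates briefly spun, and incubated 2 h at ambient temperature. Inhibition of VDR–SRC2-3 peptide binding is read by fluorescence polarization.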
WRN inhibitor – qHTS for Inhibitors of WRN Helicase; Bifunctional 3'-5' exonuclease/ATP-dependent helicase WRN (Homo sapiens), Q14191; WRN helicase unwinding, fluorescent forked duplex, kinetic; Potency, µM (top dose mostly 114 µM), without a hit: at the top dose activity change, negative = inhibition, most hits filed as inhibitors; 360,000 compounds, 0.46% hits; AID 651768, 2012; also: potency is read from the fitted curve at half-maximal effect; % is scaled to controls: 0 for no effect and ±100 for the full control effect; nearly all actives have a fitted effect of over 55% in size
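WRN at 20 nM final was preincubated with compound for 15 min at room temperature; reaction started with 100 nM forked duplex oligonucleotide carrying fluorophore and quencher plus 2 mM ATP (final). Unwinding followed kinetically by red fluorescence (ex 525/em 598 nm).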
PI5P4Ka inh – qHTS for Inhibitors of phosphatidylinositol 5-phosphate 4-kinase (PI5P4K); Phosphatidylinositol 5-phosphate 4-kinase type-2 alpha (Homo sapiens), P48426; PI5P4Kalpha enzyme, ADP-Glo luminescence, 60 min; hits give low values; max response, %; 330,000 compounds, 1.2% hits; active = max response of -50% or lower; inconclusive = between -30% and -50%; inactive = -30% or higher; also: value at the top dose of about 77 µM; % is scaled to controls: 0 for no effect and ±100 for the full control effect
Target sequence (P48426 whole entry, looked up): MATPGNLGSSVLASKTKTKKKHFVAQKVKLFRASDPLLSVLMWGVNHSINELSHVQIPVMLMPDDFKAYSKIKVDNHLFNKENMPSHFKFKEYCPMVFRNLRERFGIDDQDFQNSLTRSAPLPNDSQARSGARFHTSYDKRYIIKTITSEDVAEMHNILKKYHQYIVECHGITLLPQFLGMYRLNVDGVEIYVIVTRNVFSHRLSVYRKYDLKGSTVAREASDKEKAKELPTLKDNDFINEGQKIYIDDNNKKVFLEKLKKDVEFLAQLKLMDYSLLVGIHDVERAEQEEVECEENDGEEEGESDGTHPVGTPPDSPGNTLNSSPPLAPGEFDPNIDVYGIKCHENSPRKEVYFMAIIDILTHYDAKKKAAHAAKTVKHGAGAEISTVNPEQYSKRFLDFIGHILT
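Compounds were pin-transferred onto PI5P4Kalpha and substrate in HEPES pH 7.4 buffer with EGTA, CHAPS and 5% DMSO. ATP (5 microM final) started the reaction, which ran 60 minutes at room temperature before ADP-Glo detection.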
PLK1 PBD inh – qHTS for Inhibitors of PLK1-PDB (polo-like kinase 1 - polo-box domain): Primary Screen. Serine/threonine-protein kinase PLK1 (Homo sapiens), P53350. Plk1 PBD binding of FITC phosphopeptide, fluorescence polarization. Potency, µM, for inactives: max response, negative = inhibition, hits mostly inhibitors. 360,000 compounds, 2.8% hits; also: potency is read from the fitted curve at half-maximal effect; series mostly up to about 57 µM; % is scaled to controls: 0 for no effect and ±100 for the full control effect; nearly all actives have a fitted effect of over 65% in size
FEN1 inh – qHTS Assay for the Inhibitors of Human Flap endonuclease 1 (FEN1); P39748; Recombinant FEN1 flap cleavage, fluorescence, 15 min; Potency, µM (series often up to 114 µM), without a hit: at the highest dose activity change, negative = inhibition, hits mostly inhibitors; 390,000 compounds, 0.35% hits; AID 588795, 2011; also: potency is read from the fitted curve at half-maximal effect; % is scaled to controls: 0 for no effect and ±100 for the full control effect; nearly all actives have a fitted effect of over 65% in size
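FEN1 at 10 nM preincubated with compounds 15 min at room temperature, then flap DNA substrate added at 50 nM final. Signal read at 0 and 15 min; concentration-response fitted with four-parameter Hill equation.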
Numbers without * were called inactive; [ ] = dose if it differs, or a comment. Unless noted, calls follow the shape of the dose curve; as a rule, active = well fitted curve in the direction sought with a large enough effect; inconclusive = small, poorly fitted or top-dose-only effect, or another doubt; inactive = no such curve, though single readings can be large; an effect the other way counts as inactive or inconclusive.

Results for CCN1C(=O)/C(=C/c2ccc(OCc3ccc(C(=O)O)cc3)c(Cl)c2)NC1=S ?
TCR act: 5%; VDR inh: inconclusive; WRN inhibitor: -13%[57.1 µM]; PI5P4Ka inh: inconclusive; PLK1 PBD inh: inconclusive; FEN1 inh: -5%

What do the screens show for `Cc1cccc(C)c1-n1nnnc1C1(C)CCC(=O)N1CCCn1ccnc1` (stereo unspecified)?
WRN inhibitor: 0%; PI5P4Ka inh: -8; PLK1 PBD inh: -13%

What do the screens show for `CCOC(=O)c1cc(CC)sc1NC(=O)c1cccc(N2C(=O)CCC2=O)c1`?
TCR act: 0%[46.1 µM]; VDR inh: -23%; WRN inhibitor: 8%; PI5P4Ka inh: -3; PLK1 PBD inh: -1%; FEN1 inh: 4%

How did O=C(/C=C/c1ccccc1)/C=C/c1ccccc1 do in these assays?
TCR act: -2%[46.1 µM]; VDR inh: 13µM*; WRN inhibitor: inconclusive; PI5P4Ka inh: -1; PLK1 PBD inh: -26%; FEN1 inh: inconclusive

Results for S=C(c1ccc(-c2ccccc2Cl)o1)N1CCOCC1 ?
VDR inh: -62%; WRN inhibitor: -23%; PLK1 PBD inh: 5.3µM*; FEN1 inh: 7%

Results for Cc1cc(C(=O)OCC(=O)NC2CCCCC2)c(C)o1 ?
TCR act: 6%; VDR inh: 1%; WRN inhibitor: 6%; PI5P4Ka inh: -4; PLK1 PBD inh: -9%; FEN1 inh: -5%

How did Cc1ccc(CNC(=O)CSc2nc3[nH]ncc3c(=O)[nH]2)cc1 do in these assays?
TCR act: 6%[46.1 µM]; VDR inh: -23%; WRN inhibitor: 11%; PI5P4Ka inh: 5; PLK1 PBD inh: 27µM*; FEN1 inh: -3%

What do the screens show for `Cc1ccc(N2CC(C(=O)NCCS(=O)(=O)N3CCN(c4ccccc4F)CC3)CC2=O)cc1` (stereo unspecified)?
TCR act: 5%; VDR inh: inconclusive; WRN inhibitor: -1%; PI5P4Ka inh: inconclusive; PLK1 PBD inh: 11µM*; FEN1 inh: -14%

How did Cc1ccc(NC(=S)N/C(=N/S(=O)(=O)c2ccccc2)c2ccccc2)cc1 do in these assays?
TCR act: 0%; VDR inh: -5%; WRN inhibitor: -7%; PI5P4Ka inh: 1; PLK1 PBD inh: 24µM*; FEN1 inh: -7%

How did COc1ccc(-n2c(Cc3cccn3C)nnc2SCC(=O)Nc2ccc(C)cc2C)cc1 do in these assays?
TCR act: -5%[46.1 µM]; VDR inh: inconclusive; WRN inhibitor: -4%; PI5P4Ka inh: -4; PLK1 PBD inh: 27µM*; FEN1 inh: -8%

What do the screens show for `COc1cc(OC)c(-c2sc(Nc3ccccc3)n[n+]2-c2ccc(F)cc2)cc1OC`?
TCR act: 2%; VDR inh: -5%; WRN inhibitor: 0%; PI5P4Ka inh: 0; PLK1 PBD inh: -12%; FEN1 inh: 10%

What do the screens show for `Cc1ccc(C)c2c1NC(C(=O)O)C1CC=CC21` (stereo unspecified)?
VDR inh: -22%; FEN1 inh: 18µM*

What do the screens show for `OC(C#Cc1ccccn1)c1cccs1` (stereo unspecified)?
TCR act: -2%; VDR inh: 50µM*; WRN inhibitor: -25%; PI5P4Ka inh: -6; PLK1 PBD inh: 30µM*; FEN1 inh: -2%

What do the screens show for `O=S(=O)(Nc1nc2ccccc2nc1N1CCc2ccccc2C1)c1ccc(Cl)cc1`?
TCR act: -9%[46.1 µM]; VDR inh: -12%; WRN inhibitor: inconclusive; PI5P4Ka inh: 11; PLK1 PBD inh: 21µM*; FEN1 inh: -12%

How did O=c1c(CO)cc(CO)cc(CO)c1O do in these assays?
TCR act: 14%; VDR inh: 0%; WRN inhibitor: -1%; PI5P4Ka inh: 5; PLK1 PBD inh: -15%; FEN1 inh: 10%

What do the screens show for `CC(C)n1c(=O)c2oc3ccccc3c2n(Cc2ccccc2F)c1=O`?
VDR inh: 1%; FEN1 inh: -13%

What do the screens show for `O=C(Nc1cccc(S(=O)(=O)N2CCCCC2)c1)c1ccc([N+](=O)[O-])o1`?
TCR act: 4%; VDR inh: 2%; WRN inhibitor: -3%; PI5P4Ka inh: 5; PLK1 PBD inh: -6%; FEN1 inh: -7%

Results for Cc1cc(C)c(NC(=S)N(CCN2CCCCC2)Cc2ccco2)c(C)c1 ?
TCR act: -2%; VDR inh: -11%; WRN inhibitor: -14%; PI5P4Ka inh: -1; PLK1 PBD inh: 21µM*; FEN1 inh: -2%

What do the screens show for `CCOC(=S)N/C(=N\S(C)(=O)=O)c1ccccc1`?
TCR act: 3%; VDR inh: -24%; WRN inhibitor: 6%; PI5P4Ka inh: 1; PLK1 PBD inh: 17µM*; FEN1 inh: 19%

What do the screens show for `CCc1ccc(NC(=O)C(=O)NCCc2sc3nc(-c4ccc(OC)cc4)nn3c2C)cc1`?
VDR inh: -1%; FEN1 inh: -3%

Results for Cc1ccc2cc(C)c(Sc3nnnn3-c3ccccc3)nc2c1 ?
TCR act: 0%[46.1 µM]; VDR inh: 3%; WRN inhibitor: 3%; PI5P4Ka inh: 1; PLK1 PBD inh: -7%; FEN1 inh: -7%

Results for Cc1onc(C(=O)Nc2sc3c(c2C#N)CCCC3)c1[N+](=O)[O-] ?
TCR act: 1%; VDR inh: inconclusive; WRN inhibitor: -5%; PI5P4Ka inh: -4; PLK1 PBD inh: 27µM*; FEN1 inh: -3%

Results for CCCCCCCCN1C(=O)[C@H](CC(=O)NCc2ccc(C)o2)C[C@@]2(C(=O)OCC)CCC=C12 ?
WRN inhibitor: -15%; PI5P4Ka inh: -61*; PLK1 PBD inh: -17%

Results for CCc1c(C(C)S(=O)(=O)c2ccc(C)cc2)[nH]c(=O)n1-c1ccc(OC(F)(F)F)cc1 (stereo unspecified) ?
TCR act: -14%; VDR inh: -17%; WRN inhibitor: -16%; PI5P4Ka inh: -6; PLK1 PBD inh: 27µM*; FEN1 inh: -7%

How did COC(=O)CC1C(=O)NCCN1C(=S)NC(=O)c1sc2ccccc2c1Cl (stereo unspecified) do in these assays?
TCR act: -7%; VDR inh: -5%; WRN inhibitor: -9%; PI5P4Ka inh: -28; PLK1 PBD inh: 19µM*; FEN1 inh: -5%

How did COc1ccc2c(CC(=O)N3CCN(S(=O)(=O)c4cccs4)CC3)coc2c1 do in these assays?
VDR inh: -5%; WRN inhibitor: 2%; PI5P4Ka inh: -9; PLK1 PBD inh: -2%; FEN1 inh: -12%

How did O=C(NN1C(=O)/C(=C/C=C/c2ccccc2)SC1=S)c1ccncc1 do in these assays?
TCR act: -6%; VDR inh: inconclusive; WRN inhibitor: -33%; PI5P4Ka inh: -24; PLK1 PBD inh: inconclusive; FEN1 inh: -3%

How did O=C(O)c1ccccc1-c1ccccc1C(=O)Nc1ccc(F)cc1 do in these assays?
TCR act: -4%; VDR inh: 1%; WRN inhibitor: 4%; PI5P4Ka inh: -11; PLK1 PBD inh: -10%; FEN1 inh: 0%

Results for Cc1ccc(S(=O)(=O)NNc2ccccc2)cc1 ?
TCR act: 2%; VDR inh: inconclusive; WRN inhibitor: -13%; PLK1 PBD inh: 28µM*; FEN1 inh: 0%

How did Cc1ccc(NC(=O)C(Cc2ccccc2)NS(=O)(=O)c2cccc3nsnc23)c(C)c1 (stereo unspecified) do in these assays?
VDR inh: -10%; FEN1 inh: 4%

How did Cc1ccc2c(c1)cc(CN(Cc1ccco1)C(=O)COc1ccccc1)c1nnnn12 do in these assays?
VDR inh: -9%; WRN inhibitor: -2%; PI5P4Ka inh: -11; PLK1 PBD inh: 24µM*; FEN1 inh: 2%
